Results reported in PMC4336329 (PLoS ONE, 2015).
In all, about 310,000 compounds went through this assay and about 14,000 (4.5%) showed an effect of 50% or more. The effect is printed as a negative number. This excerpt belongs to a sample that is enriched for strong results.

The molecules below were run against human ether-à-go-go-related gene (hERG) potassium channel (human, UniProt Q12809) (assay: primary screen, population patch clamp on CHO cells stably expressing hERG; higher = less effect of the substance).
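Further: peak tail current of the secondary pulse compared with the same well before compound.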

Sequence of human ether-à-go-go-related gene (hERG) potassium channel (Q12809 whole entry, looked up): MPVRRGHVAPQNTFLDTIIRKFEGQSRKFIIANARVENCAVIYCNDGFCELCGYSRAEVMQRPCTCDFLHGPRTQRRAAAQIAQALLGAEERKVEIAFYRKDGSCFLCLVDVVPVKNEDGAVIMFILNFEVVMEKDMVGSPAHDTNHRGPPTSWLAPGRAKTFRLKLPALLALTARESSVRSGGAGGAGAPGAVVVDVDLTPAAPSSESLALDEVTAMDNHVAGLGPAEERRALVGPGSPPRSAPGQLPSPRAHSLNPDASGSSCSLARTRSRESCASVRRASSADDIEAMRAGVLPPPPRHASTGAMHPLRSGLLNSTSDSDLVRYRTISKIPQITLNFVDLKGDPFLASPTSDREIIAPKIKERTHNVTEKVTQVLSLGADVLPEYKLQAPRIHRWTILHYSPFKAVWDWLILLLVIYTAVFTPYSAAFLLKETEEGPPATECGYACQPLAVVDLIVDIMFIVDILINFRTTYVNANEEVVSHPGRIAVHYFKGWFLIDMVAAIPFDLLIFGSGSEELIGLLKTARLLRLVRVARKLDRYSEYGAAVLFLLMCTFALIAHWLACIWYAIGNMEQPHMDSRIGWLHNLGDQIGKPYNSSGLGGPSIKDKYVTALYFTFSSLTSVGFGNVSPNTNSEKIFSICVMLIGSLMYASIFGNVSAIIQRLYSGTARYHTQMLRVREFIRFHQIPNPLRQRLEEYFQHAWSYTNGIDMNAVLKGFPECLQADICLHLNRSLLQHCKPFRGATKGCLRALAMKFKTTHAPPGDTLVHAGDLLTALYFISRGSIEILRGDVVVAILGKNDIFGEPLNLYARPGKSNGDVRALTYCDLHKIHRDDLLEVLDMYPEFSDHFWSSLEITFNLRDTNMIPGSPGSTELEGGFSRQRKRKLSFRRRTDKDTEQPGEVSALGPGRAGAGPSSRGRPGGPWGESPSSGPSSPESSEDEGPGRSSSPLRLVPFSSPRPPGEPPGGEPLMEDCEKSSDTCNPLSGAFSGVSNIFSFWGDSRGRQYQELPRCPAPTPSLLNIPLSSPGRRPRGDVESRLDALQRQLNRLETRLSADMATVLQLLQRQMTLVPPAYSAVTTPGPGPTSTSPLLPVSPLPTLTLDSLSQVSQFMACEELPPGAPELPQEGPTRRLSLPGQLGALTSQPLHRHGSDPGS

Structure (SMILES)	hERG current change (%, negative = inhibition) at 10uM [%]
COCCCNC(=O)c1ccc(NS(C)(=O)=O)cc1	-2.85
CSCCC(=O)N1CCCC(N2CCN(c3cccc(C(F)(F)F)c3)CC2)C1 (stereo not shown)	-40.4
COC(=O)[C@@]1(Cc2ccc(OC)cc2)[C@H]2c3cc(C(=O)N4CCCC4)n(CCO)c3C[C@H]2CN1C(=O)c1ccccc1	-34.9
COc1ccccc1NC(=O)CSc1nnc(C2CCCCC2)n1N	5.54
Cc1nc2ccccc2n1C1CCN(CC(=O)Nc2ccccc2Br)CC1	-25
CCOCC(=O)Nc1ccc2c(c1)OCCO2	19.6
O=C(CCN1c2ccccc2Sc2ccccc21)OCc1nnc(-c2ccccc2)o1	5.92
CCc1ccc2c(c1)C(c1ccc([N+](=O)[O-])cc1)=NNC(c1ccc(F)cc1)=N2	-7.54
COc1ccccc1NS(=O)(=O)c1cccc(C(=O)NN=C2CCCC2)c1	0.33
O=C(Nc1nc2ccccc2[nH]1)c1ccc(OC(F)F)cc1	-11
CNC(=S)NNC(=O)Cc1ccc(O)cc1	-3.23
CCN1CCCC1CNC(=O)C(=O)Nc1cccc(OC)c1 (stereo not shown)	-1.67
O=C(CSc1nc2ccccc2c2nc3ccccc3n12)NCc1ccco1	-8.55
COc1ccccc1OCC(O)Cn1c(=N)n(CCN2CCCCC2)c2ccccc21.Cl (stereo not shown)	-65.4
Br.Cc1cc(C)cc(OCC(=O)NN2Cc3ccccc3C2=N)c1	-11.6
CCOc1ccccc1NC(=O)CCC(=O)Nc1ccc2nc(N3CCN(C)CC3)cc(C)c2c1	3.51
COc1cc(N2C(=O)c3ccccc3C2=O)c(Cl)cc1C(=O)OCC(=O)N(C)C	-28.5
CCC(C(=O)NC1CCCCC1)n1c2ccccc2c2nc(=O)cc(C)n21 (stereo not shown)	10.4
O=C(c1cccc(-n2cccc2)c1)N1CCN(S(=O)(=O)c2ccccc2)CC1	-32
COc1cccc(/C=N/NC(=O)C(C)n2nnc3ccccc32)c1 (stereo not shown)	-1.1
CN(Cc1ccccc1)C(=O)COC(=O)c1cc(S(=O)(=O)N(C)C)ccc1N1CCCC1	1.93
O=c1c2ccccc2c2ccccc2c(=O)n1CC1CCCO1 (stereo not shown)	-14.4
COc1cc(CNC2CCCC2)c(Br)cc1OCc1ccccc1.Cl	-72.1
Cc1ccc(-n2ncc3c2CCCC3NC(=O)c2ccoc2)cc1C (stereo not shown)	-79.2
Cc1cc2ncc(-c3cccc(Cl)c3)cn2n1	8.42
OCCN(CCCn1c(-c2ccncc2)nc2ccccc21)c1nc(CN2CCCCC2)cs1	23.4
COc1cccc(-n2c(CNc3ccc(F)cc3)nnc2SCC(N)=O)c1	-11.8
CCOc1cc2c(cc1OCC)CN(CC(=O)Nc1ccccc1C(=O)NC1CC1)CC2	-31.4

Structure (SMILES)	hERG current change (%, negative = inhibition) at 10uM [%]
CC1CCCC(C)N1CC(O)COCc1ccccc1.Cl (stereo not shown)	5.08
O=C(O)C1=C[C@@H](C2CC2)C[C@@H](OCc2ccc(CO)cc2)O1	21.4
COc1ccc(NC(=O)COC(=O)c2cc([N+](=O)[O-])ccc2N2CCOCC2)cc1	-29.3
CCc1cc(Cn2nc(-c3ccccc3)cc2C(=O)O)on1	-1.7
O=C1CCC(C(=O)N2CCCCCC2)CN1CCc1ccc(Cl)cc1 (stereo not shown)	-28.9
O=C(Nc1cccn(Cc2ccc(F)cc2)c1=O)NC1CCCCC1	-36.2
COc1ccc(C(CC(=O)c2ccccc2)S(=O)(=O)c2ccc(C)cc2)cc1 (stereo not shown)	12.8
Cc1ccc(NC(=S)Nc2c(C)n(C)n(-c3ccccc3)c2=O)cc1Cl	-22.7
CCOc1ccc(NC(=O)CSc2nccn2Cc2ccco2)cc1	-19.5
COc1cc(OC)cc(C(=O)NC2CCN(Cc3nnnn3Cc3ccc(F)cc3)CC2)c1	-3.98
Cc1ccc(C(=O)N2CCN(c3ccc([N+](=O)[O-])c(N4CCOCC4)c3)CC2)cc1	-60
Cc1cc(C)c(CN2CCC(CO)(CCOc3ccccc3)CC2)cc1C	-65.2
Cc1ccc2cccnc2c1NC(=S)NC(=O)c1ccccc1	17
O=[N+]([O-])c1ccc(C(O)CN2CCN(c3ccccc3)CC2)cc1 (stereo not shown)	-50.3
Cc1cc(C)cc(OCC(=O)Nc2ccccc2N2CCCCC2)c1	-0.491
CCOc1ccc(CCNC(=O)COC(=O)c2ccc(OC)c(OC)c2OC)cc1OCC	12.2
O=C(Cc1coc(-c2ccc(F)cc2)n1)Nc1ccccc1	-15.4
CCC(C)Nc1nc(-c2ccccn2)nc2ccccc12 (stereo not shown)	-50.2
CC(N)Cc1ccccc1Sc1ccc(O)cc1.O=C(O)C(=O)O (stereo not shown)	-35.5
CCOC(=O)c1c(NC(=O)CN2CCN(C)CC2)sc(C(=O)Nc2ccccc2)c1C	-58.9
COc1ccc(CNC(=O)CCCn2ccc3cc(S(=O)(=O)N4CCCC4)ccc32)cc1	-52
O=C(NC1CCN(C(=O)NCc2ccccc2)CC1)c1ccc(F)cc1	-15.8
O=C(O)c1ccccc1C(=O)Nn1cnnc1	10.6
CCCCCCN1C=CC(=C2C(=O)c3ccccc3C2=O)C=C1	10.5
O=C(N/N=C\c1c(O)ccc2ccccc12)c1ccc(O)cc1	14.3
Cc1cccc(C(=O)NC(=S)NNC(=O)c2cccs2)c1	17.2
O=C(c1ccco1)N1CCN(C(=O)c2cc3c(s2)-c2ccccc2OC3)CC1	-63.9
